HADH2 inh – HADH2 (human) dehydrogenase inhibition. Q99714. recombinant HADH2, NADH fluorescence, beta-hydroxybutyryl-CoA. Potency, µM (highest dose often 57.1 µM), without a hit: top-dose activity change, negative = inhibition, hits mostly inhibitors. hit rate 3.4% among 73,000. AID 886; also: potency is read from the fitted curve at half-maximal effect; % is scaled to controls: 0 for no effect and ±100 for the full control effect; nearly all actives have a fitted effect of over 60% in size
Target sequence (Q99714 whole entry, looked up, one chain of several): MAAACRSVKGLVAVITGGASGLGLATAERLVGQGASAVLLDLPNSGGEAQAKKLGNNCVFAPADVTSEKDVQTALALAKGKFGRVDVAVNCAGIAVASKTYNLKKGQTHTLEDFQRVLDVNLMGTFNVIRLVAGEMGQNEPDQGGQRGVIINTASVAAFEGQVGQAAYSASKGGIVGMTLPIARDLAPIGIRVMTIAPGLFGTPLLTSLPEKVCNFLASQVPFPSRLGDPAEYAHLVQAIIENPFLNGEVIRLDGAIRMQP
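Buffer 100 mM Tris-HCl pH 9.0/0.01% Tween-20; HADH2 20 nM; NAD+ 1 mM; beta-hydroxybutyryl-CoA 90 uM (all final). 15 min cpd preincubation, RT.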
A350 fluor – compound fluoresces in the Alexa 350 spectral region; Compound autofluorescence, 340/450 nm, Alexa 350 dye-equivalents; hits give high values; max dye-equivalent concentration, M; hit rate 11% among 59,000; AID 590; in the data active = max dye-equivalent concentration above about 10 nM; inconclusive = mostly about 1.1 nM to 9.6 nM
4-MU autofl – compound fluoresces in the 4-MU spectral region; compound autofluorescence, 340/450 nm, 4-MU equivalents; hits give high values; max dye-equivalent concentration, M; hit rate 11% among 59,000; AID 589; in the data active = max dye-equivalent concentration above about 10 nM; inconclusive = mostly about 1.1 nM to 9.6 nM
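Compounds in 100 mM Tris, pH 8.0, incubated 15 min at room temperature, then fluorescence read at 340 nm excitation/450 nm emission. Signal converted to 4-MU dye-equivalent concentration using an on-plate six-point 4-MU standard curve.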
HSD17B inh – blocks hydroxysteroid 17-beta dehydrogenase activity. recombinant HSD17B10, NADH fluorescence kinetic. Q99714. Potency, µM (top dose mostly 57.1 µM), inactives show at the top dose activity change, negative = inhibition, usual class: inhibitors. hit rate 7.6% among 75,000;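 also: the protocol describes HADH2 (HSD17B10) and not the HSD17B4 of the title; potency is read from the fitted curve at half-maximal effect; % is scaled to controls: 0 for no effect and ±100 for the full control effect; nearly all actives have a fitted effect of over 70% in size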
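Enzyme plus compound, 15 min room temperature; substrate mix added (NAD+ 1 mM, beta-hydroxybutyryl-CoA 90 uM final); plates read kinetically for NADH fluorescence. HADH2 was His-tagged, E. coli-derived, 20 nM.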
AID923 – qHTS Assay for Allosteric/Competitive Inhibitors of Caspase-1: Spectroscopic Profiling in AFC Spectral Region; hit rate 1.1% among 75,000; compound fluorescence, AFC spectral region (405/520 nm); Potency, µM (highest dose often 57.5 µM), without a hit: top-dose fluorescence increase, hits mostly activators; also: potency is read from the fitted curve at half-maximal effect; 0% is about no effect
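Compound autofluorescence profiled at 405 nm ex/520 nm em during kinetic caspase 1 run (50 nM enzyme, 5 uM Ac-WEHD-AFC, HEPES pH 7.5, 10 mM DTT). Titration up to 57 uM; baseline from regression intercept, normalized to AFC standard curve.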
Numbers without * were called inactive; [ ] = remark or other dose. In the library only some 13% were active in any assay of this set; here they are far more common. Unless noted, calls follow the shape of the dose curve; as a rule, active = well fitted curve in the direction sought with a large enough effect; inconclusive = small, poorly fitted or top-dose-only effect, or another doubt; inactive = no such curve, though single readings can be large; an effect the other way counts as inactive or inconclusive.

For COc1ccc(-c2nc(C#N)c(NCc3ccc(C)cc3)o2)cc1OC the results were HADH2 inh inconclusive, A350 fluor inconclusive, 4-MU autofl inconclusive, HSD17B inh 32µM* and AID923 -1%.
For O=C(Cc1ccc2cccnc2c1)c1ccc(O)cc1O the results were HADH2 inh -22%, A350 fluor 5.4e-08M*, 4-MU autofl 4.4e-08M*, HSD17B inh -15% and AID923 -2%.
Screening CC(=O)c1cccc(NC(=O)C2CCCC2)c1 returned HADH2 inh -2%[11.4 µM], HSD17B inh -1% and AID923 0%.
COc1ccc(N/C=C(\C#N)c2nc3ccccc3n2C)c(OC)c1 was read as A350 fluor 2e-08M* and 4-MU autofl 2e-08M*.
`C[C@@]12CCC(=O)C=C1CC[C@H]1[C@H]3CC[C@](O)(C(=O)CO)[C@]3(C)CC(=O)[C@@H]12` gave HADH2 inh -1%[25.6 µM], A350 fluor inactive, 4-MU autofl inactive, HSD17B inh 10µM* and AID923 -2%[25.7 µM].
Screening CCOC(=O)c1cccc(-n2c(C)nc3ccccc3c2=O)c1 returned HADH2 inh 9%, A350 fluor inactive, 4-MU autofl inactive, HSD17B inh -5% and AID923 -1%.
CSc1cc2c(cc1C(F)(F)F)N(C(=O)Nc1cccnc1)CC2 was read as HADH2 inh -6%, HSD17B inh -2% and AID923 -1%.
CCOc1ccc(C2NC(=O)c3ccccc3O2)cc1 (stereo not drawn) was read as HADH2 inh -3%, A350 fluor 1.8e-08M*, 4-MU autofl 1.2e-08M*, HSD17B inh inconclusive and AID923 0%.
CCO/C=N/c1c(C#N)c2c(c(=S)n1C)COC(C)(C)C2 was read as HADH2 inh -24%, A350 fluor inactive, 4-MU autofl inactive, HSD17B inh inconclusive and AID923 14%.
For COc1ccc(NC(=O)N2CCCC3(CCN(C(=O)c4cnccn4)CC3)C2)cc1 the results were HADH2 inh 5%, A350 fluor inactive, 4-MU autofl inactive, HSD17B inh -1% and AID923 1%.
For N#Cc1nc(COc2ccccc2)oc1NCCCn1ccnc1 the results were HADH2 inh 9%, A350 fluor inactive, 4-MU autofl inactive, HSD17B inh 1% and AID923 -2%.
`CC1(C)Cc2nc3n[nH]c(N)c3cc2CO1` gave HADH2 inh -5%, A350 fluor 3.7e-08M*, 4-MU autofl 3.3e-08M*, HSD17B inh -9% and AID923 5%.
Screening Cc1cc2nc(-c3ccc(NC(=O)C(C)C)cc3)oc2cc1C returned HADH2 inh 28%, HSD17B inh 2µM* and AID923 2%.
Screening CCC/C=C(\CCC)C(NP(=O)(c1ccccc1)c1ccccc1)c1ccc(-c2ccccc2)cc1 (stereo not drawn) returned HADH2 inh -12%, HSD17B inh inconclusive and AID923 1%.
C[C@H]1[C@H](C)CC[C@@]2(C(=O)O)CC[C@]3(C)C(=CC[C@@H]4[C@@]5(C)CC[C@H](O)C(C)(C)[C@@H]5CC[C@@]43C)[C@@H]12 was read as HADH2 inh 0%, A350 fluor inactive and 4-MU autofl inactive.
CC(=O)N[C@H](CC(C)C)C(=O)O was read as HSD17B inh 6% and AID923 1%.
`CC1CCN(CC(=O)NCc2ccccc2)CC1` gave HADH2 inh -5%, A350 fluor inactive, 4-MU autofl inactive, HSD17B inh 9% and AID923 0%.
Screening CN(C)c1cc(-c2cccc(NS(C)(=O)=O)c2)ncn1 returned HADH2 inh 0%, A350 fluor inactive, 4-MU autofl inactive, HSD17B inh 25µM* and AID923 0%.
`Cc1noc(C)c1-c1cc(NCc2cccs2)ncn1` gave HADH2 inh 8%, A350 fluor inactive, 4-MU autofl inactive, HSD17B inh 7% and AID923 3%.
CCN(CC)S(=O)(=O)c1ccc(O)c(C(=O)OCC(=O)N(C)Cc2ccccc2)c1 was read as HADH2 inh -3%, A350 fluor 1.3e-08M*, 4-MU autofl 1.3e-08M*, HSD17B inh 32µM* and AID923 0%.
`CCCC(=O)Nc1sc2c(c1C#N)CCCC2` gave A350 fluor inactive and 4-MU autofl inactive.
CCOc1ccccc1N(C(=O)c1snc(C(N)=O)c1N)C(C(=O)NCCC(C)C)c1ccco1 (stereo not drawn) was read as HADH2 inh 9%, A350 fluor 1.7e-07M*, 4-MU autofl 2e-07M*, HSD17B inh 32µM* and AID923 13%.
`Cc1c(C(=O)Nc2nnc(C(F)(F)F)s2)oc2ccccc12` gave HADH2 inh 13%, HSD17B inh 1% and AID923 1%.
Screening O=C1c2cccc3cccc(c23)C(=O)N1c1cccnc1 returned HADH2 inh 25µM*, A350 fluor 1.3e-07M*, 4-MU autofl 1.4e-07M*, HSD17B inh 25µM* and AID923 2%.
FC(F)(F)c1cc(CO[C@@H]2CCCN[C@H]2c2ccccc2)cc(C(F)(F)F)c1 was read as HADH2 inh inconclusive, A350 fluor inactive, 4-MU autofl inactive, HSD17B inh -5% and AID923 0%.
For CC[C@H]1CN(C)[C@H]2Cc3c([nH]c4ccccc34)C(=O)C[C@H]1[C@H]2C(=O)OC the results were HADH2 inh 12%[11.4 µM], A350 fluor inconclusive, 4-MU autofl inconclusive, HSD17B inh -4%[11.4 µM] and AID923 -1%[11.5 µM].
`CCC1=C2CC[C@H]3C(=O)N(CC(=O)OC)C(=O)[C@H]3[C@H]2[C@@]2(Cc3ccccc3)C(=NCCc3c[nH]c4ccccc34)OC(=O)N2C1=O` gave HSD17B inh 1% and AID923 1%.
`C[C@]12CCC(=O)C=C1CCC1C2C(=O)C[C@]2(C)C1CC[C@]2(O)C(=O)CO` (stereo partly drawn) gave HSD17B inh 13µM* and AID923 0%.
`O=c1[nH]cnc2nc3n(c12)CCCCC3` gave HADH2 inh -8%, A350 fluor inactive, 4-MU autofl inactive, HSD17B inh 10% and AID923 0%.
Screening Cc1c(C)c2c(c(C)c1O)CC[C@@](C)(CCC[C@@H](C)CCC[C@@H](C)CCCC(C)C)O2 returned HADH2 inh -4%[25.6 µM], A350 fluor inactive, 4-MU autofl inactive, HSD17B inh 3%[25.6 µM] and AID923 3%[25.7 µM].
For COc1ccc(C2C3=C(CCCC3=O)Nc3nc4ccccc4n32)c(OC)c1OC (stereo not drawn) the results were HADH2 inh 25µM*, A350 fluor 5.3e-07M*, 4-MU autofl 5.8e-07M*, HSD17B inh 2.5µM* and AID923 5%.
